# About 17,000 (4.7%) of roughly 360,000 compounds were called active. Another 5% or so got no clear call; they are omitted. Rule as the data show it: active = activity change below about -50%; inconclusive = mostly about -30% to -49%; inactive = weaker than that. Only a selection was taken, and actives are over-represented in it overall.
# Assay: qHTS for Inhibitors of Inflammasome Signaling: IL-1-beta AlphaLISA Primary Screen
# Settings: THP-1 LPS/ATP IL-1B secretion, 16 h; at 57.5 µM, hits give low values
# In short: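 Secreted IL-1B measured by AlphaLISA bead assay after 16 h compound exposure of THP-1 cells; compounds (final up to 57.5 uM) added 1 h before LPS (250 ng/mL) and ATP (1.25 mM) stimulation; lower signal means less secretion.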
# % is scaled to controls: 0 for no effect and ±100 for the full control effect.
row,Structure (SMILES),activity change
1,COc1ccc(-n2cc(CNC3CCOCC3)c(-c3cccc(F)c3)n2)cc1,-66.6% (active)
2,CCC(=O)N(Cc1cc2ccccc2[nH]c1=O)c1ccc(OC)cc1,-28.7% (inactive)
3,CCc1noc(C)c1C(=O)Nc1nc(-c2ccccc2)cs1,61.4% (inactive)
4,CCCOc1ccc(-c2c(C(=O)N/N=C/c3ccco3)nnn2-c2nonc2N)cc1,92.5% (inactive)
5,CC(C)(C)c1ccc(S(=O)(=O)NC(=O)C2(C)CCN2C(=O)CC2CC2)cc1 (configuration not stated),-3.72% (inactive)
6,COCCCN(C(=O)Cn1ncc2c(=O)oc3ccc(C)cc3c21)C(C)c1ccncc1 (configuration not stated),7.95% (inactive)
7,CC(C)OCCCNc1ncnc2c1[nH]c1ccc(F)cc12,-71% (active)
8,CCOc1ccc(CCN2C(=O)C(=O)N([C@@H](CC(C)C)CN3CCC[C@H]3CN3C(=O)C(=O)NC[C@@H]3Cc3ccccc3)C[C@@H]2CC(C)C)cc1,-1.26% (inactive)
9,O=C(NCc1nnnn1-c1ccc(Cl)cc1)c1ccc([N+](=O)[O-])o1,-76.1% (active)
10,CC(=O)c1ccc(Oc2cc(C)nc(-n3nc(C)cc3C)n2)cc1,46.7% (inactive)
11,CC1CN(C(=O)c2ccc3c(c2)OCO3)OC(c2ccccc2)O1 (configuration not stated),-0.281% (inactive)
12,CC1CC(NC(=S)N(C)C)CC(C)(C)C1 (configuration not stated),31.1% (inactive)
13,CCNC(=O)c1cc2c(c(-c3cccc(-c4cncnc4)c3)n1)[C@H](CCO)N(C(C)=O)C2,42.5% (inactive)
14,COc1ccc(Cl)cc1NC(=O)CN(C)C(=O)c1cc2ccccc2cc1OC,5.95% (inactive)
15,C=CCn1c(COc2ccc(F)cc2)nnc1SCC(=O)Nc1cccc(S(N)(=O)=O)c1,-56.5% (active)
16,O=C(NCCOc1ccccc1)c1ccccc1F,-17.7% (inactive)
17,Cc1ccc(S(=O)(=O)N2CC[C@H]3[C@@H](C2)C(=O)C[C@@H](c2ccccc2)N3S(=O)(=O)c2ccc(C)cc2)cc1,-0.365% (inactive)
18,NC(=O)c1ccc(NC(=O)COC(=O)c2c3c(nc4ccccc24)/C(=C\c2ccc4c(c2)OCO4)CCC3)cc1,-3.47% (inactive)
19,CC(C)CCNC(=O)c1[nH]c(C(F)(F)F)nc1-c1ccccc1,28.5% (inactive)

row,Structure (SMILES),activity change
1,CCCCCNC(=O)C1c2ccccc2Oc2ccccc21,-3.75% (inactive)
2,CC(C)C(=O)Nc1ccc(C(=O)NNC(=O)c2cccs2)cc1,7.36% (inactive)
3,COCc1[nH]nc2c1C(C1C=CCCC1)C(C#N)=C(N)O2 (configuration not stated),-72.1% (active)
4,CCCCCCSc1ccc([C@@H]2[C@@H]3C(=O)N(CC)C(=O)[C@@H]3[C@]3(C(=O)OC)CCCCN23)cc1OC,-74.8% (active)
5,O=C1N(c2ccc(Cl)cc2)C(c2ccc(Cl)cc2)N2CCCN12 (configuration not stated),-5.15% (inactive)
6,Nc1nc(NCc2ccccc2)n(-c2ccccc2)n1,4.19% (inactive)
7,CN(C)C(CNC(=O)c1cccc(S(=O)(=O)N2CCc3ccccc3C2)c1)c1ccccc1 (configuration not stated),-16.7% (inactive)
8,CC1(c2cccc(Br)c2)NC(=O)N(CC(=O)NCCC2=CCCCC2)C1=O (configuration not stated),1.79% (inactive)
9,C[C@H](NC(=O)CC[C@H]1O[C@@H](n2ccc(=O)[nH]c2=O)[C@H](O)[C@@H]1O)c1cccc2ccccc12,0% (inactive)
10,O=C1C=C(c2ccc(Cl)cc2)C(=O)N1Nc1ccccc1,-76.1% (active)
11,Cc1nn(C(C)C(=O)NCCC2=CCCCC2)c(=O)c2nn(-c3ccccc3)c(C)c12 (configuration not stated),14.5% (inactive)
12,CC1(C)C(=O)Nc2ccccc2N1C(=O)COC(=O)Cn1cnc2ccccc2c1=O,7.25% (inactive)
13,C[C@H](CO)N1C[C@H](C)[C@@H](CN(C)C(=O)C2CCCCC2)OCc2cnnn2CCCC1=O,2.8% (inactive)
14,COc1ccccc1OCCC(=O)OCC(=O)NCc1ccccc1,18% (inactive)
15,CC1(C)OC(=O)C2=C(C[C@@H](C3CCCCC3)O[C@@H]2c2ccc(Cl)cc2)O1,0% (inactive)
16,CCC(NC(=O)C1CCCC1)c1ccc(C)cc1 (configuration not stated),31.4% (inactive)
17,CCCNC(=O)C1(C)CCCN(Cc2cccc(C(F)(F)F)c2)C1 (configuration not stated),-10.2% (inactive)
18,Nc1nc(Nc2ccccc2F)nc(NC2CCCCC2)c1[N+](=O)[O-],-71.1% (active)
19,Cc1ccc(-c2ccc(CN3C(C(C)C)C(=O)N(Cc4cn(CCC5OCCO5)nn4)CCS3(=O)=O)cc2)cc1 (configuration not stated),14.8% (inactive)

row,Structure (SMILES),activity change
1,NS(=O)(=O)c1ccc(CCNc2nc(C(F)(F)F)nc3ccccc23)cc1,-29.6% (inactive)
2,CC1(Oc2ccccc2-c2ccno2)CCN(Cc2ccc(-c3ccccc3)o2)C1 (configuration not stated),5.25% (inactive)
3,CC(C)Cc1nnc(N)s1,-2.84% (inactive)
4,O=C1OC(Oc2ccc(Br)cc2)(c2ccccc2)c2ccccc21 (configuration not stated),-13.8% (inactive)
5,CCc1ccc(OCC2c3cc(OC)c(OC)cc3CCN2C(C)=O)cc1 (configuration not stated),-10.3% (inactive)
6,COc1ccc(OC)c(-c2csc(NC(=O)COC(=O)C3CC3)n2)c1,-8.53% (inactive)
7,O=C(NCc1cccnc1)c1cccc(-c2cc3ccccc3oc2=O)c1,-3.38% (inactive)
8,Cc1cc2cc3n(c2nn1)N=C(Cl)CC3,-81.1% (active)
9,COc1cccc(-c2cnc(C(O)c3ccccc3OC)[nH]2)c1 (configuration not stated),26.3% (inactive)
10,Cc1nc2sc(C(=O)c3ccccc3)c(N)c2c2c1CCCC2,-96% (active)
11,CC(Oc1ccc(Cl)cc1)c1ccnn1S(C)(=O)=O (configuration not stated),-4.95% (inactive)
12,CCCCc1ccc(S(=O)(=O)NC(=O)C2(C)CCN2C(=O)c2c(C)noc2C)cc1 (configuration not stated),24.9% (inactive)
13,COc1ccc(C(=O)OCC(=O)NCCCc2ccccc2)cc1OC,19% (inactive)
14,CCOc1cc2[nH]c(=S)n(Cc3ccc(C(=O)NCCOC)cc3)c(=O)c2cc1OCC,0% (inactive)
15,OC[C@H]1O[C@@H](c2nc(-c3nc(-c4ccc(F)cc4)no3)cs2)[C@H](O)[C@@H](O)[C@H]1O,2.39% (inactive)
16,Cc1cccc2cc(CN(Cc3ccc4c(c3)OCO4)Cc3nnnn3C3CCCC3)c(=O)[nH]c12,-54.8% (active)
17,O=C(CN1CCN(c2ncc(C(F)(F)F)cc2Cl)CC1)Nc1ccc2c(c1)OCO2,-50.6% (active)
18,CCc1nc2c(OCc3ccccc3)cccn2c1N(C)C(=O)c1ccco1,-17.3% (inactive)
19,COc1ccc(N)cc1NC(=O)CN1CCOCC1,3.53% (inactive)

# From PubChem BioAssay AID743279 (National Center for Advancing Translational Sciences (NCATS), 2014)
